This is a sample that favours compounds with a hit; in the whole collection about 7.8% have one here.
LASV entry inh: Lassa virus entry inhibition | Lassa virus pseudotype entry inhibition, cell reporter | Potency, µM (highest dose often 37.9 µM), for inactives: at the highest dose activity change, negative = inhibition, most hits filed as inhibitors | 1.2% of 300,000 active; calls by dose curve; tested in HEK293 cells; also: potency is read from the fitted curve at half-maximal effect; nearly all actives have a fitted effect of over 50% in size
Vaccinia mCherry: vaccinia inhibition (mCherry reporter); 0.63% of 310,000 active; AID 720579; Potency, µM (series often up to 36.5 µM), for the others: at the highest dose activity change, negative = inhibition, hits mostly inhibitors; Vaccinia virus mCherry reporter infection, fluorescence; calls by dose curve; tested in A549 cells; also: potency is read from the fitted curve at half-maximal effect; nearly all actives have a fitted effect of over 35% in size
HCMV inh: inhibitors of human cytomegalovirus | 4.5% of 410,000 active | AID 1259415 | activity change, negative = inhibition, % at 57.5 µM | HFF cells, HCMV-luciferase reporter, 72 h; active compounds read low; in the data active = activity change below about -60%; inconclusive = no clear call, values can overlap the other calls; inactive = above about -39%
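Compounds were evaluated in HFFs infected with an HCMV luciferase reporter virus (MOI 1 PFU/cell). Luciferase in lysates collected 72 h post infection served as the replication measure.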
HCV inh: HCV inhibition | 3.4% of 340,000 active | Potency, µM (titrated, usually from 41.8 µM), for the others: top-dose activity change, negative = inhibition, most hits filed as inhibitors | AID 651820 | Huh7.5.1 HCVcc-Cre infection, luciferase reporter, 44 h; active = well fitted inhibition curve with a large enough effect; inconclusive = small, poorly fitted or top-dose-only effect, or another doubt; inactive = no such curve, though single readings can be large or run the other way; also: potency is read from the fitted curve at half-maximal effect
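Antiviral activity was scored by luciferase reporter output from cells infected with HCVcc-Cre (~0.5 moi) in presence of compound, 44 h infection period, cells seeded 1,000/well 4 h prior.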
Vaccinia Venus: inhibitors of vaccinia virus (Venus reporter). Vaccinia virus Venus reporter expression, fluorescence. Potency, µM (series often up to 36.5 µM), for inactives: top-dose activity change, negative = inhibition, usual class: inhibitors. 0.46% of 330,000 active; calls by dose curve; tested in A549 cells; also: potency is read from the fitted curve at half-maximal effect; nearly all actives have a fitted effect of over 30% in size
Marburg entry inh: Marburg virus entry inhibition. Marburg virus pseudotyped entry inhibition, cell reporter. Potency, µM (series often up to 37.8 µM), without a hit: top-dose activity change, negative = inhibition, usual class: inhibitors. 1.8% of 300,000 active. AID 540276; calls by dose curve; tested in HEK293 cells; also: potency is read from the fitted curve at half-maximal effect
Numbers without * were called inactive; i = inactive; ? = inconclusive; . = no result given; ! = repeats disagree; [ ] = remark or other dose. % is scaled to controls: 0 for no effect and ±100 for the full control effect.

SMILES | LASV entry inh | Vaccinia mCherry | HCMV inh | HCV inh | Vaccinia Venus | Marburg entry inh
N=c1c(C(=O)NC2CCCCC2)cc2c(=O)n3ccccc3nc2n1Cc1ccccc1 | . | . | ? | 11µM* | . | .
COc1ccc(OC)c2sc(N3CCN(C(=O)c4ccc([N+](=O)[O-])s4)CC3)nc12 | -15% | i | -12 | ? | -5% | -7%
Cc1cccc(CSc2nnc3[nH]c(=O)cc(-c4ccccc4)n23)c1 | ? | -12% | 3 | . | -2% | .
COc1ccc(CCNC(=O)CCc2c(C)c3cc4c(C)c(C)oc4cc3oc2=O)cc1OC | 26%[46.1 µM] | -4% | -37 | . | -19% | -2%[46.1 µM]
CS(=O)(=O)c1ccc2nc(NC(=O)c3cccs3)sc2c1 | ? | . | 76 | -3% | ? | 2.2µM*
COc1ccc(OC)c(NS(=O)(=O)c2ccc(N3CCCC3=O)cc2)c1 | ? | . | -73* | -8% | ? | ?
CCCCCc1cc(=O)oc2c(C(CCN3CCCCC3)c3ccc4c(c3)OCO4)c(OC)cc(OC)c12 (centres undefined) | . | ? | -80* | ? | 14µM* | .
Cc1cc(NC(=O)NCc2ccccc2)c(=O)n(Cc2ccccc2F)c1 | . | . | -17 | -18% | . | .
CNc1ncn(-c2c(C)cccc2C)c(=O)n1 | . | . | -99* | . | . | .
Cc1ccc(CNc2ncnc3cc(Cl)ccc23)cc1 | . | . | ? | 11µM* | . | .
CCOC(=O)c1cccc(Nc2ncnc3ccc(C)cc23)c1 | -17% | . | -24 | 25µM* | ? | ?
Cc1ccc(-n2c([O-])nc(-[n+]3ccccc3)c2C=O)cc1 | 19% | i | -72* | 7% | -5% | 0%
Cc1sc2nc(CN3CCCC3)nc(NCc3ccncc3)c2c1C | 8% | i | 37 | 7% | -3% | ?
COc1ccc(S(=O)(=O)N2CCN(Cc3nc4ccc(C)cc4o3)CC2)cc1Cl | 12%[46.1 µM] | -13% | -15 | . | -2% | .
CC1Sc2ccc(C(=O)NCc3cccc(C(F)(F)F)c3)cc2NC1=O (centres undefined) | . | . | 0 | 22µM* | . | .
COCC(=O)Nc1cc(C(=O)N2CCc3c([nH]c4ccccc34)C2)cc2nc(-c3ccccc3)n(C)c12 | . | -11% | . | . | -6% | .
O=C1C=CC(=C(c2ccc(O)cc2)c2ccc(O)cc2)C=C1 | . | -27% | -100* | 10µM* | 2% | .
O=C(NCc1cccc(F)c1)c1cccc(NC(=O)c2nsc3ccccc23)c1 | ? | -12% | 69 | . | -7% | .
CC(=O)N1CCc2cc(S(=O)(=O)CCC(=O)Nc3ccc(C)cc3Br)ccc21 | 18%[46.1 µM] | ? | -39 | . | -18% | -9%[46.1 µM]
CCOC(=O)c1c(NC(=O)c2cc(=O)c3c(C)cc(C)cc3o2)sc(C(C)=O)c1C | ? | -1% | 9 | . | 1% | 23%[46.1 µM]
COCCCNC(=O)c1ccc(-n2c(-c3ccccc3)cc3c2CCCCC3)cc1 | -22%[46.1 µM] | -15% | ? | . | -11% | .
CC1O[C@@H](O[C@@H]2C(O)C[C@H](O[C@@H]3C(O)C[C@@H](OC4CC[C@@]5(C)C6CC(O)[C@@]7(C)C(C8=CC(=O)OC8)CC[C@@]7(O)C6CC[C@@H]5C4)OC3C)OC2C)CC(O)[C@H]1O (some centres undefined) | . | 1µM* | . | . | 1µM* | .
COc1cc(NC(=O)NCCn2nnc3cc(S(=O)(=O)N(C)C)ccc32)cc(OC)c1OC | 4%[46.1 µM] | 3% | 7 | . | 6% | .
CC#CCN1C(=O)N(C)C(c2ccccc2)C(C(=O)OC)=C1C (centres undefined) | . | . | . | . | . | -4%[14.2 µM]
Cc1ccc(C)c(NC(=O)c2nc(S(=O)(=O)Cc3ccc(F)cc3)ncc2Cl)c1 | ? | -17%[7.34 µM] | -100* | . | -14%[7.34 µM] | 6%[46.1 µM]
SMILES | LASV entry inh | Vaccinia mCherry | HCMV inh | HCV inh | Vaccinia Venus | Marburg entry inh
CCCSc1nnc(NC(=O)Nc2ccc(F)cc2)s1 | ? | . | -104* | ? | 7.9µM* | ?
Cn1cc(-c2ccc3c(c2)N(CC2CCCCC2)C(=O)COC3)cn1 | . | . | 20 | . | . | .
CON(C)S(=O)(=O)c1cccc(C(=O)Nc2ccc(S(=O)(=O)NC3=NCCCCC3)cc2)c1 | -12% | -11% | ? | ? | -22% | -28%
O=C(Cc1cccs1)Nc1cccc(-c2nc3cc4ccccc4cc3[nH]2)c1 | ? | ? | -88* | 11µM* | 10µM* | ?
Clc1ccc2[nH]c3c(N4CCC5(CC4)OCCO5)ncnc3c2c1 | 10µM* | 8.9µM* | . | 13µM* | 8.9µM* | 10µM*
Cc1ccccc1Cn1c(=O)n(CCCCC(=O)NCCc2ccccc2)c(=O)c2ccccc21 | 0%[46.1 µM] | -18% | 1 | . | -11% | -23%[46.1 µM]
OC1CCC(Nc2nccc3[nH]c(-c4ccccc4Cl)nc23)CC1 (centres undefined) | . | . | -11 | . | . | .
